Experimental data: PubChem BioAssay (NCATS)
Records with an inconclusive call do not appear. Calls of active or inactive are those of the source. Calls follow the shape of the dose curve; as a rule, active = well fitted curve in the direction sought with a large enough effect; inconclusive = small, poorly fitted or top-dose-only effect, or another doubt; inactive = no such curve, though single readings can be large; an effect the other way counts as inactive or inconclusive.

How the values were obtained:
[1] = Cellular Toxicity (caspase-3) N2a (AID 665); conditions: N2a cells, luminescence, normalized: DMSO 0%, 10 µM staurosporine 100%; series mostly up to 92.2 µM;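 also: compound exposure lasted 16 h at 37 °C before readout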
Outline: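 Caspase-3/7 activation, measured as increased luminescence from aminoluciferin release, is quantified in mouse N2a cells exposed to compounds for 16 h. Values are normalized to DMSO and 10 uM staurosporine, with AC50 derived by Hill modelling.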

[2] = Cellular Toxicity (caspase-3) NIH 3T3 (AID 666); conditions: NIH 3T3 caspase-3 activation, apoptosis/toxicity, 0% DMSO, 100% is 100 µM tamoxifen; series mostly up to 92.2 µM;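 also: caspase signal read after 16 h compound exposure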
Outline: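 Cells were plated at 1000 per well and incubated 5 hr at 37°C, then compound was added for 16 hr. Caspase-Glo 3/7 reagent followed for 20 min at room temperature before luminescence was read.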

[3] = Cellular Toxicity (caspase-3) Renal Proximal Tubule (AID 667); conditions: renal proximal tubule cells; series mostly up to 91.7 µM;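 also: cells exposed to compound for 16 hours at 37 °C before detection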
Outline: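 Primary rat proximal tubule cells, 1000/well, 5 h plating at 37 °C, then compound 16 h at 37 °C. Caspase-Glo 3/7 reagent, 1 h RT, luminescence. Normalized to DMSO (basal) and 10 uM staurosporine (100%); Hill-fit AC50.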

[4] = target: Cytochrome P450 3A4 (Homo sapiens) (UniProt P08684); assay: qHTS Assay for Inhibitors and Substrates of Cytochrome P450 3A4 (AID 884); conditions: recombinant CYP3A4, Luciferin-PPXE luminescence; series mostly up to 57.1 µM; also: nearly all actives have a fitted effect of over 50% in size
Outline: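 Luminescent readout of luciferin produced by CYP3A4 (20 nM) dealkylation of Luciferin-PPXE, 25 uM (its KM). NADPH-driven reaction ran 60 min at RT after 10 min compound preincubation; data scaled to 57 uM ketoconazole as 100% inhibition.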

[5] = Cell Viability - LYMP2-001 (AID 921); conditions: LYMP2-001 lymphoblastoid cell viability; series mostly up to 92.2 µM; also: nearly all actives have a fitted effect of over 70% in size
Outline: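 Human lymphoblastoid cells (Coriell), 2500 per well, were preincubated 5 hr at 37 C, then exposed to compounds in complete medium for 24 hr at 37 C. Cellular ATP was read by CellTiter-Glo luminescence; AC50 from Hill fits of concentration-response data.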

[6] = MultiTox-Fluor Cytotoxicity Assay - LYMP1-001 - Dead Cells (AID 946); conditions: LYMP1-001 lymphoblastoid cells, dead-cell protease fluorescence; series mostly up to 92.2 µM
Outline: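 Cytotoxicity as increased dead-cell protease fluorescence (bis-AAF-R110, 485/520 nm), read 60 min after MultiTox-Fluor reagent. Human lymphoblastoid line exposed 16 h; Hill-fitted AC50, with DMSO as 0% and 15 uM tetraoctylammonium bromide as 100%.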

[7] = MultiTox-Fluor Cytotoxicity Assay - LYMP1-001 - Live Cells (AID 947); conditions: LYMP1-001 lymphoblastoid cells, live-cell protease fluorescence viability; series mostly up to 92.2 µM
[8] = Cell Viability - LYMP1-002 - Assay at 16 hr (AID 948); conditions: LYMP1-002 lymphoblastoid cell viability; series mostly up to 92.2 µM
Outline: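 Human lymphoblastoid cells (LYMP1-002), 2500/well, were preincubated 5 hr at 37 C, then exposed to compounds for 16 hr at 37 C in complete medium. Cellular ATP was read by CellTiter-Glo luminescence after 30 min at room temperature; AC50 from Hill fits.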

[9] = MultiTox-Fluor Cytotoxicity Assay - LYMP1-002 - Live Cells (AID 955); conditions: LYMP1-002 lymphoblastoid live-cell protease fluorescence viability; series mostly up to 46.1 µM
Outline: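 Cells were seeded at 2500 per well and incubated 5 hr. Compounds were then added for 16 hr at 37 C, followed by MultiTox-Fluor reagent for 60 min at room temperature and fluorescence reading of viable-cell protease signal.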

[10] = MultiTox-Fluor Cytotoxicity Assay - LYMP1-002 - Dead Cells (AID 960); conditions: LYMP1-002 lymphoblastoid cells, dead-cell protease fluorescence; series mostly up to 46.1 µM; also: nearly all actives have a fitted effect of over 60% in size
Outline: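 Cells were plated, rested 5 hr, then treated with compound dilution series for 16 hr at 37 C. After adding substrate reagent and 60 min at room temperature, dead-cell protease fluorescence gave concentration-response curves fitted by the Hill equation.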

[11] = MultiTox-Fluor Cytotoxicity Assay - LYMP1-003 - Live Cells (AID 962); conditions: LYMP1-003 lymphoblastoid cells, MultiTox-Fluor live-cell protease fluorescence; series mostly up to 92.2 µM;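 also: cytotoxic hits lower the live-cell protease signal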
Outline: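 Acute cytotoxicity is scored as a drop in live-cell protease activity in human lymphoblastoid LYMP1-003 cells after 16 hr compound exposure at 37 C. AC50 values come from Hill-equation modelling of concentration-response data.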

[12] = Cell Viability - LYMP1-003 - Assay at 24 hr (AID 963); conditions: LYMP1-003 lymphoblastoid cell viability; series mostly up to 92.2 µM
Outline: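 Cytotoxicity is scored as a concentration-dependent fall in ATP-linked luciferase signal in human lymphoblastoid LYMP1-003 cells treated 24 hr at 37 C in complete culture medium.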

[13] = Cell Viability - LYMP1-003 - Assay at 40 hr (AID 964); conditions: LYMP1-003 lymphoblastoid viability; series mostly up to 92.2 µM; also: nearly all actives have a fitted effect of over 60% in size
Outline: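 Luminescent ATP signal (CellTiter-Glo) served as the viability read-out after 40 hr compound treatment of human lymphoblastoid LYMP1-003 cells at 37 C. Decreases in ATP were fitted with the Hill equation to give AC50.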

[14] = Cell Viability - LYMP2-003 (AID 965); conditions: LYMP2-003 lymphoblastoid cell viability; series mostly up to 92.2 µM;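 also: cells exposed to compounds for 24 h before reading; nearly all actives have a fitted effect of over 50% in size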
Outline: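 Human lymphoblastoid cells (2500/well) were pre-incubated 5 hr at 37 C, then exposed to compounds over a concentration range for 24 hr at 37 C. Intracellular ATP was read by CellTiter-Glo luminescence; AC50 came from Hill-equation fits.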

[15] = Cell Viability - LYMP2-004 (AID 966); conditions: LYMP2-004 lymphoblastoid cell viability, qHTS; series mostly up to 92.2 µM; also: nearly all actives have a fitted effect of over 65% in size
Outline: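 qHTS cytotoxicity: human lymphoblastoid line, 24 hr compound treatment, 37 C, complete medium. Viability read as cellular ATP via luciferase luminescence; tetraoctylammonium bromide served as positive control.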

[16] = Cell Viability - LYMP2-005 (AID 967); conditions: LYMP2-005 lymphoblastoid cell viability; series mostly up to 92.2 µM
Outline: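 CellTiter-Glo luminescence (cellular ATP) read-out; LYMP2-005 lymphoblastoid cells, 2500/well, 5 h pre-incubation, then 24 h compound exposure at 37 C in complete medium. Tetraoctylammonium bromide positive control; AC50 by standard Hill fit.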

[17] = Cell Viability - LYMP2-009 (AID 968); conditions: LYMP2-009 lymphoblastoid cell viability; series mostly up to 92.2 µM; also: nearly all actives have a fitted effect of over 55% in size
[18] = Cell Viability - LYMP2-011 (AID 969); conditions: LYMP2-011 lymphoblastoid cells viability; series mostly up to 92.2 µM; also: nearly all actives have a fitted effect of over 60% in size
Outline: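 In this qHTS cytotoxicity format, compounds are tested across concentrations on human lymphoblastoid cells in complete medium for 24 hours at 37 C. Viability is taken as cellular ATP measured by luciferase luminescence.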

[19] = Cell Viability - LYMP2-013 (AID 970); conditions: LYMP2-013 lymphoblastoid cells viability; series mostly up to 92.2 µM; also: nearly all actives have a fitted effect of over 55% in size
Outline: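 Cytotoxicity is scored as a concentration-dependent drop in intracellular ATP in human lymphoblastoid cells after 24 hr compound exposure at 37 C. ATP is quantified by luciferase luminescence, and AC50 values come from Hill-equation modeling.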

[20] = Cell Viability - LYMP2-015 (AID 971); conditions: LYMP2-015 lymphoblastoid cell viability; series mostly up to 92.2 µM; also: nearly all actives have a fitted effect of over 55% in size
Outline: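 Cells are seeded at 2500 per well and incubated 5 hr at 37 C. Compounds are added across a concentration series for 24 hr at 37 C. CellTiter-Glo is added, and luminescence is read after 30 min at room temperature.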

[21] = Cell Viability - LYMP2-017 (AID 972); conditions: LYMP2-017 lymphoblastoid cell viability; series mostly up to 92.2 µM; also: nearly all actives have a fitted effect of over 55% in size
Outline: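 Cytotoxicity is scored as a concentration-dependent drop in cellular ATP in a human lymphoblastoid line after 24 hr treatment at 37 C. Values are AC50s from Hill-equation modelling.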

[22] = Cell Viability - LYMP2-021 (AID 974); conditions: LYMP2-021 lymphoblastoid cells viability; series mostly up to 92.2 µM
Outline: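 Loss of cellular ATP, measured with a luciferase-based CellTiter-Glo readout, serves as the toxicity signal in human lymphoblastoid cells treated for 24 hours at 37 C. Potency is reported as AC50 from a standard Hill model.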

Measured: Potency

Chain of Cytochrome P450 3A4 (Homo sapiens) (P08684 whole entry, looked up): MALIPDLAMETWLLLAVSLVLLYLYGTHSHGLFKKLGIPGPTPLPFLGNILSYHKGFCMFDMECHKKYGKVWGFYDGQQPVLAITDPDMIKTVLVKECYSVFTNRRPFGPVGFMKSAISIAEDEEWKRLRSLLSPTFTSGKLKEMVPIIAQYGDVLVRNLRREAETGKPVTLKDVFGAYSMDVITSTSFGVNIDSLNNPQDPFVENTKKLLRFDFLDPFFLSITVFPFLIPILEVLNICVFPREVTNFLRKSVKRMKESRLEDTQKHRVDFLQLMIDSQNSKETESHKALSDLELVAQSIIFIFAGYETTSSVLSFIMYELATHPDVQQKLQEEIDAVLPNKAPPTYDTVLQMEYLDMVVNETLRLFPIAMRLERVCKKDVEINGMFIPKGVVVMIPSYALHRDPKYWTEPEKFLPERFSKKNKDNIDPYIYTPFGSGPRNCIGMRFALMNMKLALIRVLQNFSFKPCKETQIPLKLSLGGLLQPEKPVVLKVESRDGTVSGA

Oc1ccccc1Cl
inactive: all assays above
